Results on 19 compounds are retold here after PubChem BioAssay.

What is called inhibition is the relative decrease from the control value, in per cent.

Assay [1] in a line: antimalarial activity against Dd2 strain (AID 2302;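 active = growth inhibition above 50% at the single 2 µM test dose, taken to imply half-maximal potency below 2 µM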;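 note: 0% = DMSO untreated growth and 100% = chloroquine plus artemisinin killed control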). Particulars: P. falciparum Dd2 in RBCs, LDH growth readout, 72 h; at 2 µM; hits give high values.
The nature of assay [2]: human hepatoma cell viability loss – ATP luminescence, cytotoxicity control for P. falciparum antimalarial project, primary screen (AID 2303;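 active = inhibition above 50%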;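 note: 0% = DMSO wells and 100% = digitonin-killed cells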). To be noted: HepG2 viability, 24-48 h, at 10 µM, hits give high values.
For assay [3], the target named is L-lactate dehydrogenase (Plasmodium falciparum (isolate CDC / Honduras)) (UniProt Q27743). As to the kind of experiment: PfLDH activity inhibition – cell lysate, 3D7 strain, counter-screen for P. falciparum growth inhibition project (AID 2304).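 Note: 0% = vehicle and 100% = reference inhibitor.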 Particulars: P. falciparum 3D7 crude extract, LDH APAD/NBT absorbance; at 2 µM; hits give high values.
Chain of L-lactate dehydrogenase (Plasmodium falciparum (isolate CDC / Honduras)) (Q27743 whole entry, looked up): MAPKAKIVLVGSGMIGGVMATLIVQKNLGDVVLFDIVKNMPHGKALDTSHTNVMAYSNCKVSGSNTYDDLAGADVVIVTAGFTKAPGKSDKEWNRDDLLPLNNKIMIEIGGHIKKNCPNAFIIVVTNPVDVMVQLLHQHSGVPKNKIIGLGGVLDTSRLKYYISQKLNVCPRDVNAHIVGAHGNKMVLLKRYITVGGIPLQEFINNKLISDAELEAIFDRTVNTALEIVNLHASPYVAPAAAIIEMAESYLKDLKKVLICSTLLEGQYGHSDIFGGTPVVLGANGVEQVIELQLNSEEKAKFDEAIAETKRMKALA
Assay [4] in a line: inhibition of 3D7 malaria parasite growth – strain 3D7 (AID 2306).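 Note: 0% = DMSO wells and 100% = chloroquine plus artemisinin control wells.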 To be noted: P. falciparum 3D7 erythrocytic growth, LDH absorbance, 72 h; at 2 µM; hits give high values.
Assay [5] deals with Calcium-dependent protein kinase 1 (Plasmodium falciparum (isolate 3D7)) (UniProt P62344). As to the kind of experiment: PfCDPK1 kinase inhibitors, biochemical, TCAMS library (AID 1159585; cut-off not given, nearly all actives have IC50 up to about 0.98 µM;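 note: inhibitors leave more ATP so luminescence rises with inhibition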). To be noted: recombinant PfCDPK1, Kinase-Glo ATP depletion luminescence. For orientation: Kinase-Glo reads ATP consumption through a luciferase reaction.
Chain of Calcium-dependent protein kinase 1 (Plasmodium falciparum (isolate 3D7)) (P62344 whole entry, looked up): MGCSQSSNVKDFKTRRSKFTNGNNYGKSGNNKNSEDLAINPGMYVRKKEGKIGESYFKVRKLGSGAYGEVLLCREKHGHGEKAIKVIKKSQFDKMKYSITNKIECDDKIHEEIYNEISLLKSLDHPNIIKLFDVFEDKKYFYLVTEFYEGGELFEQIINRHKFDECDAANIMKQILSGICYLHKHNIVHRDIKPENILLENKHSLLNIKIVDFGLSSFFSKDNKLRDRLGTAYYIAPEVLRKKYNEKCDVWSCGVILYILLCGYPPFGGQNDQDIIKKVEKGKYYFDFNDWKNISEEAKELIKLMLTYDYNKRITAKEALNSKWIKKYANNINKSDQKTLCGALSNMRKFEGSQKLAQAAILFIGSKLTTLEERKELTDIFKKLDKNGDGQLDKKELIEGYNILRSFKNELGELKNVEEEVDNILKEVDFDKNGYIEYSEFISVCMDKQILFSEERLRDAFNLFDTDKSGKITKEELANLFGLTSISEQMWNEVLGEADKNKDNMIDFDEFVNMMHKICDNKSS
Assay [6] addresses Plasmodium falciparum protein kinase 6 (PK6, PF3D7_1337100) (UniProt Q8IDW1). As to the kind of experiment: PfPK6 kinase inhibitors, biochemical, TCAMS library (AID 1159586). Particulars: recombinant PfPK6, Kinase-Glo ATP depletion luminescence.
Assay [7] deals with Protein kinase 7 (PK7), Plasmodium falciparum 3D7 (PF3D7_0213400) (UniProt Q7YTF7). As to the kind of experiment: inhibition of Plasmodium PK7 catalytic activity – biochemical, TCAMS antimalarial set, Kinase-Glo luminescence (AID 1159587). To be noted: recombinant PfPK7, Kinase-Glo ATP depletion luminescence.
Chain of Protein kinase 7 (PK7), Plasmodium falciparum 3D7 (PF3D7_0213400) (Q7YTF7 1-343): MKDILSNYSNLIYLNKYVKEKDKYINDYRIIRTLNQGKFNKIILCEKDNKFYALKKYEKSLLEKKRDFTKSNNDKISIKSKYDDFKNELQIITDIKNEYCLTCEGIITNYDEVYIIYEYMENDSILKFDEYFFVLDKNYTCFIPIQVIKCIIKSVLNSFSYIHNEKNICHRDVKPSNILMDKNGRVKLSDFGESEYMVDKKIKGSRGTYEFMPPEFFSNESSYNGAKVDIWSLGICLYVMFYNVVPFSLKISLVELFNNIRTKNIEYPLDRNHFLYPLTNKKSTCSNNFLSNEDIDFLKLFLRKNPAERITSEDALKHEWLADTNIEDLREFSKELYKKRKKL
Assay [8] addresses Calcium-dependent protein kinase 4 (Plasmodium falciparum (isolate 3D7)) (UniProt Q8IBS5). As to the kind of experiment: PfCDPK4 kinase inhibitors, biochemical, TCAMS library (AID 1159588; cut-off not given, nearly all actives have IC50 up to about 0.91 µM). Particulars: recombinant PfCDPK4, Kinase-Glo ATP depletion luminescence.

A number with no mark means an inactive call. For some assays here: Results with a measured potency or affinity are listed apart. Active and inactive are the calls of the source. Unless noted, the rule behind the calls is not given here.

Chain of Calcium-dependent protein kinase 4 (Plasmodium falciparum (isolate 3D7)) (Q8IBS5 whole entry, looked up): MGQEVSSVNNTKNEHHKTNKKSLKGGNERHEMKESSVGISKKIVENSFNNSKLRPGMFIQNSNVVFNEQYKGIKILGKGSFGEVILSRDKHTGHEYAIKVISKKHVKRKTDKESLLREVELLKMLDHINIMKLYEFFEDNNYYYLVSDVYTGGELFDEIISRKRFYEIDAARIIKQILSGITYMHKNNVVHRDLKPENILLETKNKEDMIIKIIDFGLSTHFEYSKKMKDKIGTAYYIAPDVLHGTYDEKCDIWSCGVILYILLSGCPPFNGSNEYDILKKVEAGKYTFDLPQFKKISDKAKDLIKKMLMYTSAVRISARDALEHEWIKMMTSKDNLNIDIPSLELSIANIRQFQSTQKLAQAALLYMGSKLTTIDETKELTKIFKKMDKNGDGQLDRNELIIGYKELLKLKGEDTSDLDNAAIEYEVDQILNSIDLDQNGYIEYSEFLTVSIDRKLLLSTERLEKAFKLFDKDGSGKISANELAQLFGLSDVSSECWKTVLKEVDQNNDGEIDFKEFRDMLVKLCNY
Chain of Plasmodium falciparum protein kinase 6 (PK6, PF3D7_1337100) (Q8IDW1 1-305): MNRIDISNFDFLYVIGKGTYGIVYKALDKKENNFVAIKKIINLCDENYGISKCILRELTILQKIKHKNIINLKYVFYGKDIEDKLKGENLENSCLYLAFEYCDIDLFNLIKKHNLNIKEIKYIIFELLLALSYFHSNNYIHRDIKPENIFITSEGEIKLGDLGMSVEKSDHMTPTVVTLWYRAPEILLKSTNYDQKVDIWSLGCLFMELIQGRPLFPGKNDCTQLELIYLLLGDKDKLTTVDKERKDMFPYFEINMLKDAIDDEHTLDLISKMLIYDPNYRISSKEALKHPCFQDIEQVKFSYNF

As for `COc1ccc(CCNC(C)Cc2ccc(C(=O)Nc3ccc(CC(C)NCCc4cccc(Cl)c4)cc3)cc2)cc1` (configuration not stated), the growth inhibition in assay [1] was 89% (active); in assay [4] it was 101% (active). Also, the inhibition in assay [2] was 99% (active); in assay [3] it was -10%. The result in assay [5], in assay [6], in assay [7] and in assay [8] was inactive.
Turning to `CC(=O)Nc1ccc(Nc2c3ccccc3nc3ccccc23)cc1`, the growth inhibition in assay [1] is 62% (active); in assay [4] it was 89% (active). Moreover, the inhibition in assay [2] is 41%; in assay [3], 3%. Besides, the result in assay [5], in assay [6], in assay [7] and in assay [8] was inactive.
In the case of `CCCc1cc(OC)c(C[C@H]2c3cc(O)c(Cl)cc3CCN2C)cc1OC`, the growth inhibition was 98% (active) in assay [1] and 97% (active) in assay [4]. Moreover, the inhibition in assay [2] is -3%; in assay [3] it was -6%. The result in assay [5], in assay [6], in assay [7] and in assay [8] was inactive.
With `CC(C)C(=O)NC(c1ccc(Cl)cc1)c1ccc2cccnc2c1O` (configuration not stated), the growth inhibition is 70% (active) in assay [1] and 91% (active) in assay [4]. Also, the inhibition in assay [2] was 53% (active); in assay [3] it was 3%. The result in assay [5], in assay [6], in assay [7] and in assay [8] was inactive.
For the compound `Cc1nc(Nc2cc(Cl)ccc2O)nc(Nc2cc(Cl)ccc2O)c1[N+](=O)[O-]`, the growth inhibition is 83% (active) in assay [1] and 98% (active) in assay [4]. The inhibition in assay [2] is -4%; in assay [3], 3%. The result in assay [5], in assay [6], in assay [7] and in assay [8] was inactive.
Consider `CC(C)(C)c1ccc(CN2CCC(CNC(=O)c3cc(-c4ccccc4Cl)cs3)C2)cc1` (configuration not stated), for which the growth inhibition in assay [1] was 56% (active); in assay [4], 101% (active). Further, the inhibition in assay [2] is 33%; in assay [3] it was 1%. The outcome in assay [5], in assay [6], in assay [7] and in assay [8] was inactive.
For the compound `CCOc1ccc(-c2nonc2NC(=O)c2cccs2)cc1OCC`, the growth inhibition was 100% (active) in assay [1] and 101% (active) in assay [4]. Also, the figures for the inhibition in assay [2] and in assay [3] were 6% and 4%, respectively. Besides, the outcome in assay [5], in assay [6], in assay [7] and in assay [8] was inactive.
In the case of `Cc1cc(C(=O)Nc2ccc3c(c2)CCN3C2CCN(Cc3csc4ccccc34)C2)no1` (configuration not stated), the growth inhibition in assay [1] and in assay [4] was 96% (active) each time. Also, the figures for the inhibition in assay [2] and in assay [3] were 1% and 0%, respectively. Besides, the result in assay [5], in assay [6], in assay [7] and in assay [8] was inactive.
For the compound `CC(C)(C)Nc1cc(C(=O)N[C@@H](Cc2ccccc2)[C@H](O)CNC2CCOCC2)cc(N2CCCCS2(=O)=O)c1`, the figures for the growth inhibition in assay [1] and in assay [4] were 98% (active) and 99% (active), respectively. In addition, the inhibition was -5% in assay [2] and -1% in assay [3]. In addition, the outcome in assay [5], in assay [6], in assay [7] and in assay [8] was inactive.
For the compound `CCNC(=O)Nc1cccc(-c2cccc(-c3nc4c(C)cccc4[nH]3)c2)c1`, the growth inhibition in assay [1] was 31%; in assay [4], 85% (active). Moreover, the inhibition in assay [2] was 7%; in assay [3], 4%. In addition, the result in assay [5], in assay [6], in assay [7] and in assay [8] was inactive.
For `O=C1CCCN1CCCNCc1cccc(-c2cccc(-c3nc4ccc(F)cc4[nH]3)c2)c1`, the growth inhibition in assay [1] is 69% (active); in assay [4], 100% (active). The figures for the inhibition in assay [2] and in assay [3] were 6% and -3%, respectively. For the same compound, the result in assay [5], in assay [6], in assay [7] and in assay [8] was inactive.
As to `Cc1cccc2[nH]c(-c3ccc(-c4cccc(CN5CCCC(O)C5)c4)s3)nc12` (configuration not stated), the figures for the growth inhibition in assay [1] and in assay [4] were 18% and 95% (active), respectively. In addition, the inhibition in assay [2] is 13%; in assay [3], 2%. For the same compound, the outcome in assay [5], in assay [6], in assay [7] and in assay [8] was inactive.
For the compound `CC(O)C1CCCCN1C(=O)c1ccc(-c2ccc(-c3nc4ccccc4[nH]3)s2)cc1` (configuration not stated), the growth inhibition was 98% (active) in assay [1] and 101% (active) in assay [4]. The inhibition was 33% in assay [2] and -2% in assay [3]. The result in assay [5], in assay [6], in assay [7] and in assay [8] was inactive.
As for `Cc1cc(NC(=O)NCCN2CCC(NC(=O)c3ccc(C(F)(F)F)cc3)CC2)c2ccccc2n1`, the growth inhibition is 75% (active) in assay [1] and 98% (active) in assay [4]. Besides, the inhibition was 3% in assay [2] and -3% in assay [3]. The result in assay [5], in assay [6], in assay [7] and in assay [8] was inactive.
In the case of `Clc1nc2ccccn2c1C=Cc1ccc2ccccc2n1`, the figures for the growth inhibition in assay [1] and in assay [4] were 75% (active) and 86% (active), respectively. Further, the inhibition was -31% in assay [2] and -6% in assay [3]. Besides, the outcome in assay [5], in assay [6], in assay [7] and in assay [8] was inactive.
Regarding `O=C(/C=C/c1ccccc1Cl)Nc1ccc(Br)c(OCCN2CCC(O)(c3ccccc3)CC2)c1`, the results for the growth inhibition in assay [1] and in assay [4] were 85% (active) and 101% (active), respectively. In addition, the inhibition is 39% in assay [2] and 0% in assay [3]. Moreover, the result in assay [5], in assay [6], in assay [7] and in assay [8] was inactive.
For the compound `Cc1cccc2[nH]c(-c3ccc(-c4cccc(NC(=O)C(C)CN5CCN(C)CC5)c4)cc3)nc12` (configuration not stated), the growth inhibition in assay [1] was 51% (active); in assay [4], 98% (active). Also, the inhibition was 5% in assay [2] and 3% in assay [3]. Further, the result in assay [5], in assay [6], in assay [7] and in assay [8] was inactive.
`O=c1c(NCCCN(Cc2ccc(F)cc2)c2ccccn2)c(NCc2cccnc2)c1=O`: the results for the growth inhibition in assay [1] and in assay [4] were 92% (active) and 101% (active), respectively. Besides, the inhibition in assay [2] and in assay [3] was -2% throughout. The result in assay [5], in assay [6], in assay [7] and in assay [8] was inactive.
Take `CC(C)(C)NCc1cc(Nc2ccnc3cc(Cl)ccc23)ccc1F`: the growth inhibition in assay [1] was 100% (active); in assay [4] it was 101% (active). In addition, the values for the inhibition in assay [2] and in assay [3] were 21% and 6%, respectively. Also, the outcome in assay [5], in assay [6], in assay [7] and in assay [8] was inactive.
